Shown are actives, neighbours in structure and some others; about 2.4% of the full set was active somewhere.
PHOSPHO1 block = PHOSPHO1 (human) inhibition. actives 1.1% (n = 290,000). Q8TCT1. recombinant PHOSPHO1, absorbance phosphatase assay. inhibition, % at 13.3 µM; in the data active = inhibition above about 60%
Target sequence (Q8TCT1 whole entry, looked up): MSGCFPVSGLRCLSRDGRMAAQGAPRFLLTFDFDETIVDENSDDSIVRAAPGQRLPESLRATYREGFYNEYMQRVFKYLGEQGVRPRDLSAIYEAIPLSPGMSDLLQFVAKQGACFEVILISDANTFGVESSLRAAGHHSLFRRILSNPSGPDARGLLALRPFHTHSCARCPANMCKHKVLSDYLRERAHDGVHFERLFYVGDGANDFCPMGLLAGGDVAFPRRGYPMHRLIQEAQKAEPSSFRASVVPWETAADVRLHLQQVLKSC
MLLE-PAM2 inh = inhibitors of microRNA-mediated deadenylation, human PABP1 MLLE binding. P11940. GST-MLLE / FITC-PAM2 fluorescence polarization. inhibition, % at 20 µM. actives 0.36% (n = 360,000); in the data active = inhibition above about 35%, passing the limit was not always enough;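 also: plate controls were DMSO wells with GST-MLLE for no effect and wells lacking GST-MLLE protein for full effect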
PABP FP inh = PABP-poly(A) binding inhibition; actives 1% (n = 290,000); calls only at 35 µM; PABP-poly(A) RNA binding, fluorescence polarization; P11940;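 also: calls also rest on retests at 20 µM and on dose response follow-up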
eIF4H inh = inhibitors of RNA binding by human eIF4H; eIF4H fluorescence polarization binding assay; inhibition, % at 35 µM; actives 0.94% (n = 290,000); AID 2012;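 also: calls also rest on retests at 20 µM and on dose response follow-up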
HMGR II inh = inhibitors of class II HMG-CoA reductase from Enterococcus faecalis; actives 0.41% (n = 190,000); purified E. faecalis HMGR, NADPH absorbance 340 nm kinetic; AID 1066; inhibition, % at 10 µM;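 active = inhibition above a set limit, the median over all tested compounds plus 3 SD, cut at about 9.5% in these data; inconclusive = no clear call, values can overlap the other calls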;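 also: enzyme runs in reverse so mevalonate oxidation gives rising NADPH absorbance; 0% = complete reaction with DMSO and 100% = background rate lacking mevalonate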
* hit, by the source's call; i = inactive; u = inconclusive; x = no result shown; + = active, no number. Unless noted, no rule for the calls is given here.

SMILES	PHOSPHO1 block	MLLE-PAM2 inh	PABP FP inh	eIF4H inh	HMGR II inh
Cc1cc(C)cc(NC(=O)CCN2CCCC2)c1	-1	-19	+	-12	-4
CCC(=O)N(C)C[C@H]1Oc2ncc(C#Cc3ccncc3)cc2C(=O)N([C@@H](C)CO)C[C@@H]1C	x	-14	x	x	x
Cc1ccc(S(=O)(=O)NCC(=O)OCc2nnc(-c3ccccc3)o2)cc1	65*	12	i	-7	x
Cc1ccccc1C(=O)NNC(=O)C1CC(=O)N(c2ccc3c(c2)OCCO3)C1 (configuration not stated)	x	0	x	x	x
N#CC1=C(N)SC(N)=C(C#N)C1CCc1ccccc1	7	78	u	u	-3
O=C1OC(Nc2cc(Br)cc3cccnc23)c2ccccc21 (configuration not stated)	2	8	+	65*	0
CCOC(=O)CC(=O)CSc1nc(-c2ccc3c(c2)OCO3)cc(C(F)(F)F)c1C#N	32	5	+	u	-4
CCOC(=O)c1c(C)[nH]c(C(=O)C(C)Cl)c1C (configuration not stated)	-8	-3	i	-8	9.8*
CS(=O)(=O)NCCSc1cc(C(F)(F)F)nc2ccccc12	19	0	+	64*	x
CCn1c(SCC(=O)NC(=O)NCc2ccco2)nc2sc(C)c(C)c2c1=O	25	-22	+	82*	1
COc1ccc(C2C(C(C)=O)=C(C)N=c3s/c(=C\c4ccc5c(c4)OCO5)c(=O)n32)c(OC)c1 (configuration not stated)	x	-136	x	x	x
CC(C)(C)c1ccc(S(=O)(=O)N2CCC(CO)(CC3CCCCO3)CC2)cc1 (configuration not stated)	34	5	i	-6	-3
COc1ccc(/C=N/Nc2nccnc2Cl)cc1	6	-12	i	-5	-4
CCN(CC)CCNC(=O)c1ccc(NC(=O)c2cc(-c3ccco3)nc3ccccc23)cc1	10	-21	i	72	x
Cc1ccc(S(=O)(=O)N2[C@@H](c3cccc(Cl)c3)C(C(=O)O)=CC[C@H]2c2ccc3c(c2)OCO3)cc1	x	8	x	x	x
Cc1ccc(COc2ccsc2C(=O)O)cc1	61*	-13	i	4	-8
CN1CCN(CCNC(=O)c2ccc(CS(=O)c3ccc(Br)cc3)o2)CC1 (configuration not stated)	x	0	x	x	x
Oc1ccc2ccccc2c1/C=N/n1cnnc1	-8	-10	i	-1	-3
Cc1cc2ccccc2n1CCNC(=O)C1CCCCC1	-6	11	i	19	-8
CCOc1ccc(CCNC(=O)c2cc([N+](=O)[O-])ccc2N2CCOCC2)cc1OCC	63*	2	i	-7	x
C#Cc1cccc(N2C(=O)C3C4C=CC(C3C2=O)C2C(=O)N(c3cccc(C#C)c3)C(=O)C42)c1 (configuration not stated)	x	5	x	x	x
O=C(NCCS(=O)(=O)c1ccc(Br)cc1)c1ccc(Cl)cc1Cl	43	-8	i	1	x
Cc1ccc(C2=NCCn3nc4cc(C(F)(F)F)ccc4c32)cc1	x	-5	x	x	x
O=C1CC(c2ccco2)CC(O)=C1C=NCC1CCNCC1 (configuration not stated)	9	24	+	94*	-4
NC(=S)n1[nH]c(-c2ccc([N+](=O)[O-])cc2)c(N=Nc2ccc(Cl)cc2)c1=O	44	38	+	u	-10
SMILES	PHOSPHO1 block	MLLE-PAM2 inh	PABP FP inh	eIF4H inh	HMGR II inh
O=C1/C(=C/c2ccc(N3CCCC3)cc2)NC(=S)N1C1CC1	102*	118	i	126	-5
Cc1cccc(N=C2NC(=O)/C(=C/C=C/c3ccco3)S2)c1C	-18	-18	+	85	-4
CCOC(=O)c1c(C)[nH]c(C)c1C(=O)CSc1nnc(-c2ccncc2)n1C	81*	-38	i	2	0
NC(=O)CN1CCN(CCN2C(=O)c3cccc4cccc(c34)C2=O)CC1	30	6	i	1	x
CC(=O)c1c(NC(=O)c2ccccc2)[nH]c(-c2ccccc2)nc1=S	-15	39*	i	0	-3
CC(=O)N=Nc1[nH]c(N)c2ccccc12	22	-7	u	-2	-5
CCCNCC(O)Cn1c2ccccc2n2c(=O)cc(C)c(C#N)c12 (configuration not stated)	7	-13	i	-2	-9
CCC(=O)N1CCc2cc(S(=O)(=O)NCCC(=O)NCc3ccccc3Cl)ccc21	40	-16	i	-11	x
COc1cccc(N2CCN(CC(=O)NC(=O)NCc3ccco3)CC2)c1	-10	-16	+	88	-4
